# A number with no mark means an inactive call. Records with an inconclusive call do not appear. Entries that show only a call come without a potency. Activity calls are given as the source filed them. Unless noted, the call rests on the fitted dose curve; in most records, active means well fitted curve in the direction sought with a large enough effect in the repeat runs; inconclusive means weak or mixed curves; inactive means no such curve, though single readings can be large; an effect the other way counts as inactive or inconclusive.
# Columns and labels:
# [1] = qHTS assay for small molecule agonists of the p53 signaling pathway (AID 651631; calls by dose curve; further: nearly all actives have a fitted effect of over 15% in size; further: potency means the concentration at half of the fitted maximal effect)
# Summary of the method: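 HCT-116 cells carrying a stable p53 response element–beta-lactamase reporter were plated, rested 5 h at 37 °C, then exposed to compound in DMSO for 16 h at 37 °C; reporter activity was read as FRET substrate fluorescence after 2 h at room temperature.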
# [2] = qHTS assay for small molecules that induce genotoxicity in human embryonic kidney cells expressing luciferase-tagged ATAD5 (AID 651632); further: nearly all actives have a fitted effect of over 15% in size
# Summary of the method: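 ATAD5-luc HEK293T, 2,000 cells/well; cpd or DMSO pin-transferred; 16 hr, 37C/5% CO2; Amplite 30 min RT; luminescence.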
# [3] = qHTS assay for small molecule agonists of the p53 signaling pathway - cell viability (AID 651633; calls by dose curve; further: nearly all actives have a fitted effect of over 30% in size; further: potency means the concentration at half of the fitted maximal effect)
# Summary of the method: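 p53RE-bla cells, seeded at 4,000 per well and rested 5 h at 37 C/5% CO2, received compounds in DMSO for 16 h at 37 C. CellTiter-Glo was then added, and luminescence was read after 30 min at room temperature to gauge cytotoxicity.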
# [4] = qHTS assay for small molecule disruptors of the mitochondrial membrane potential - cell viability (AID 720634; calls by dose curve; further: nearly all actives have a fitted effect of over 20% in size; further: potency means the concentration at half of the fitted maximal effect)
# Summary of the method: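 Cells: HepG2, 2,000/well, attached overnight. Compound 1 hr, 37 C/5% CO2. +m-MPI dye, +CellTiter-Glo 30 min RT. Readout: luminescence (ATP).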
# [5] = qHTS assay to test for compound auto fluorescence at 590 nm (red) in HepG2 cells (AID 720674)
# Summary of the method: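 Compound auto-fluorescence is scored relative to Rose Bengal sodium, measured at 540/590 nm in live HepG2 cultures after 1 hr compound contact (37 C, 5% CO2).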
# [6] = qHTS assay to test for compound auto fluorescence at 535 nm (green) in HepG2 cells (AID 720675)
# [7] = qHTS assay to test for compound auto fluorescence at 460 nm (blue) in HEK293 cells (AID 720678)
# Summary of the method: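 Blue read-out at excitation 405 nm and emission 460 nm follows overnight compound exposure of HEK293 cells at 37C in 5% CO2. Activity is given as auto fluorescence equivalency to triamterene.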
# [8] = qHTS assay to test for compound auto fluorescence at 590 nm (red) in HEK293 cells (AID 720679)
# Summary of the method: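 Red channel, Ex/Em 540/590nm; signal expressed as equivalency to Rose Bengal sodium. HEK293, 2,000 cells/well, 10% dialyzed FBS; 23 nL compound pinned after 4-5 hr attachment; overnight 37C/5% CO2 before reading.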
# [9] = qHTS assay to test for compound auto fluorescence at 535 nm (green) in HEK293 cells (AID 720680)
# [10] = qHTS assay to test for compound auto fluorescence at 460 nm (blue) in HEK293 cell free culture (AID 720681)
# Summary of the method: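 Test compounds were pinned into cell-free culture medium (DMEM with 10% FBS) and fluorescence was read directly at Ex/Em 405/460 nm. Signals were expressed as fluorescence equivalents of triamterene, with DMSO vehicle as control.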
# [11] = qHTS assay to test for compound auto fluorescence at 590 nm (red) in HEK293 cell free culture (AID 720683)
# Summary of the method: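 Tox21 10K library compounds were pinned into cell-free DMEM with 10% FBS and fluorescence was read at excitation 540 nm. Activity is expressed as Rose Bengal sodium equivalency.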
# [12] = qHTS assay to test for compound auto fluorescence at 590 nm (red) in HepG2 cell free culture (AID 720684)
# Summary of the method: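 Measured in medium alone (MEM containing 10% FBS) following pintool addition of compound; emission at 590 nm with 540 nm excitation, referenced to Rose Bengal sodium.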
# [13] = qHTS assay to test for compound auto fluorescence at 460 nm (blue) in HepG2 cell free culture (AID 720685)
# Summary of the method: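 Compound (23 nL) or DMSO pinned into cell-free MEM with 10% FBS; blue fluorescence read at 405/460 nm excitation/emission, expressed as auto-fluorescence equivalency to triamterene.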
# [14] = qHTS assay to test for compound auto fluorescence at 535 nm (green) in HepG2 cell free culture (AID 720686)
# [15] = qHTS assay to test for compound auto fluorescence at 460 nm (blue) in HepG2 cells (AID 720687)
# Summary of the method: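 Cells (2,000/well in MEM with 10% FBS) attached overnight at 37 C, then were exposed to compound or DMSO for 1 hr at 37 C, 5% CO2. Fluorescence read at Ex/Em 405/460 nm, expressed as triamterene-equivalent signal.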
# [16] = target: Glucocorticoid receptor (Homo sapiens) (UniProt P04150); test: qHTS assay to identify small molecule agonists of the glucocorticoid receptor (GR) signaling pathway (AID 720691; active means well fitted activation curve with a large enough effect in the signal ratio in the repeat runs, not every such curve was filed as active; the % refers to the signal ratio)
# Summary of the method: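 Fluorescence intensity from LiveBLAzer B/G FRET substrate (2 h, room temperature) reports beta-lactamase expression driven by the glucocorticoid response element in GR-bla HeLa cells after 18 h compound exposure at 37 C.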
# [17] = qHTS assay to test for compound auto fluorescence at 535 nm (green) in HEK293 cell free culture (AID 720682)
# Summary of the method: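 Read-out: 485/535 nm fluorescence intensity, calibrated against fluorescein. Medium only (DMEM + 10% FBS, no cells); test compound or DMSO vehicle added by pintool before plate reading.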
# [18] = qHTS assay for small molecules that induce genotoxicity in human embryonic kidney cells expressing luciferase-tagged ATAD5 - cell viability (AID 651634; calls by dose curve; further: nearly all actives have a fitted effect of over 25% in size)
# Summary of the method: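 Fluorescence from CellTiter-Fluor, reporting protease activity within live cells, served as the viability read-out. HEK293T cells carrying luciferase-tagged ATAD5 had been treated with compound for 15.5 hr at 37C.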
# [19] = target: Glucocorticoid receptor (Homo sapiens) (UniProt P04150); test: qHTS assay to identify small molecule antagonists of the glucocorticoid receptor (GR) signaling pathway (AID 720692; active means well fitted inhibition curve with a large enough effect in the signal ratio in the repeat runs, not every such curve was filed as active; the % refers to the signal ratio)
# Summary of the method: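 HeLa GR-bla cells; cmpd + dex 5 nM final, 18 h 37 C; LiveBLAzer B/G FRET substrate 2 h RT; fluorescence intensity read. Antagonist mode, qHTS.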
# [20] = qHTS assay for small molecule disruptors of the mitochondrial membrane potential (AID 720635); further: potency means the concentration at half of the fitted maximal effect
# Summary of the method: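 HepG2 cells (2,000/well) attached overnight at 37C, then took compound for 1 hr at 37C, 5% CO2. Mito-MPS dye was added for 30 min; fluorescence was read at 490/535 nm (monomers) and 540/590 nm (aggregates).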
# Chain of Glucocorticoid receptor (Homo sapiens) (P04150 whole entry, looked up): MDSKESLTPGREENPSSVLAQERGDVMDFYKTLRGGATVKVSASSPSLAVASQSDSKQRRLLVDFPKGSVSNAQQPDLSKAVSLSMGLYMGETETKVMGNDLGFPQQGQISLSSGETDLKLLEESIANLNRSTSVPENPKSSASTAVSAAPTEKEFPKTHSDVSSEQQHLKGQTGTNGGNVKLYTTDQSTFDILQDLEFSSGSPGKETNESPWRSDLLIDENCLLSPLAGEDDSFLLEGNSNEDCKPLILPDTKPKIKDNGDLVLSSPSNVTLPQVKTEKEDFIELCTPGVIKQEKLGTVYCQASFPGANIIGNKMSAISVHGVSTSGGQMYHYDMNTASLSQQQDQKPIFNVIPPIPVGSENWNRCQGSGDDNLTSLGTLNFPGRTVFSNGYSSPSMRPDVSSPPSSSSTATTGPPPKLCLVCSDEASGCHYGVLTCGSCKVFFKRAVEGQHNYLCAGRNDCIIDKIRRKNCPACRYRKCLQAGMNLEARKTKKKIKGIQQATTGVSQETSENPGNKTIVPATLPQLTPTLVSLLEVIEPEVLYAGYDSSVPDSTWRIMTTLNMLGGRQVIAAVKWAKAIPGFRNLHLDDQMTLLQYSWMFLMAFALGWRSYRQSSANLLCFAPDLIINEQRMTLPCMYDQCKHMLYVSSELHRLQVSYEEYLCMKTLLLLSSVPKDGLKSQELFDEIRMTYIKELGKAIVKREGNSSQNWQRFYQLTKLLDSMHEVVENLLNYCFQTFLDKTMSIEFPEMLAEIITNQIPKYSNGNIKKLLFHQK
Structure (SMILES),Potency [1],Potency [2],Potency [3],Potency [4],Potency [5],Potency [6],Potency [7],Potency [8],Potency [9],Potency [10],Potency [11],Potency [12],Potency [13],Potency [14],Potency [15],Potency [16],Potency [17],Potency [18],Potency [19],Potency [20]
O=c1[nH]c2ccccc2n1CCCN1CCN(C(c2ccccc2)c2ccccc2)CC1,inactive,inactive,inactive,inactive,inactive,inactive,inactive,inactive,inactive,inactive,inactive,inactive,inactive,inactive,inactive,inactive,,,,
Clc1nnc(Cl)c2ccccc12,inactive,inactive,inactive,inactive,inactive,inactive,inactive,,inactive,inactive,inactive,inactive,inactive,inactive,inactive,inactive,inactive,,,
CC1(C)CC(O)CC(C)(C)N1,inactive,inactive,inactive,,inactive,inactive,inactive,inactive,inactive,inactive,inactive,inactive,,inactive,inactive,inactive,inactive,inactive,inactive,
CC(C)(c1cc(Br)c(OCC(Br)CBr)c(Br)c1)c1cc(Br)c(OCC(Br)CBr)c(Br)c1 (configuration not stated),inactive,inactive,inactive,,inactive,inactive,inactive,inactive,inactive,,inactive,inactive,,inactive,inactive,inactive,inactive,inactive,inactive,
CC(CCc1ccccc1)NCC(O)c1ccc(O)c(C(N)=O)c1 (configuration not stated),inactive,inactive,inactive,inactive,inactive,inactive,inactive,inactive,inactive,,inactive,inactive,inactive,,inactive,inactive,inactive,,,inactive
CCc1oc2ccccc2c1C(=O)c1cc(I)c(O)c(I)c1,23.7 µM (active),inactive,26.6 µM (active),26.6 µM (active),inactive,inactive,inactive,inactive,inactive,inactive,inactive,inactive,inactive,inactive,inactive,,inactive,,,2.66 µM (active)
CC(C)CCOC(=O)/C=C/c1ccccc1,inactive,inactive,inactive,inactive,inactive,inactive,inactive,inactive,inactive,,inactive,inactive,inactive,inactive,inactive,inactive,,,inactive,inactive
O=[N+]([O-])c1cccc(C(F)(F)F)c1,inactive,inactive,inactive,inactive,inactive,inactive,inactive,inactive,inactive,inactive,inactive,inactive,,inactive,inactive,inactive,inactive,,inactive,
O=C(O)Cc1ccccc1Nc1c(Cl)cccc1Cl,inactive,inactive,inactive,,inactive,inactive,inactive,,inactive,inactive,inactive,inactive,inactive,inactive,inactive,,inactive,inactive,,

# — PubChem BioAssay (Tox21)
